Screening results: PubChem BioAssay, NMMLSC
LAP4-GFP MLPCN: alters LAP4-GFP fluorescence in TOR pathway yeast screen | S. cerevisiae LAP4-GFP multiplex, flow cytometry GFP, 3 h; median GFP as percent of DMSO wells | GFP response vs DMSO, % at 10 µM | actives 0.34% (n = 320,000);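 active means GFP response vs DMSO above a set limit, about the screen mean plus 3 SD, cut at about 150% in these data; inconclusive means under 70 cell events counted for the yeast strain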
AGP1 TOR yeast: yeast TOR pathway AGP1-GFP modulation. S. cerevisiae AGP1-GFP multiplex flow cytometry, 3 h; GFP as percent of DMSO wells. actives 0.02% (n = 320,000). AID 2066. GFP response vs DMSO, % at 10 µM;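 active means GFP response relative to DMSO above a set limit, near screen average plus 3 SD, cut at about 150% in these data; inconclusive means fewer than 70 cells counted for the yeast strain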;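 further: median GFP channel fluorescence of the gated AGP1 strain per well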
RPL19A TOR yeast: alters RPL19A-GFP fluorescence in TOR pathway yeast screen; S. cerevisiae RPL19A-GFP strain, flow cytometry, 3 h; active compounds read low; percent response vs DMSO, % at 10 µM; actives 0.3% (n = 330,000);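 active means percent response vs DMSO below 50%; inconclusive means fewer than 70 events counted for the yeast strain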;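 further: median channel GFP fluorescence of the barcoded RPL19A-GFP strain; lower means less RPL19A-GFP as with rapamycin TOR inhibition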
CIT2 TOR yeast: yeast TOR pathway CIT2-GFP modulation; S. cerevisiae CIT2-GFP strain, flow cytometry, 3 h; 100 means same as DMSO wells; GFP response vs DMSO, % at 10 µM; actives 0.065% (n = 320,000);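 active means GFP response relative to DMSO above a set limit, near the screen mean plus 3 SD, cut at about 150% in these data; inconclusive means Fewer than 70 cells measured for a yeast strain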;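 further: ratio of well median GFP fluorescence to mean of DMSO wells on the plate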
MEP2 TOR yeast: yeast TOR pathway MEP2-GFP modulation. S. cerevisiae MEP2-GFP strain, flow cytometry GFP, 3 h; 100% = DMSO control level. GFP response vs DMSO, % at 10 µM. actives 0.51% (n = 330,000). AID 2016;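 active means GFP response versus DMSO above a set limit, roughly screen mean plus 3 SD, cut at about 180% in these data; inconclusive means fewer than 70 cells counted for a yeast strain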;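 further: median GFP fluorescence of the barcode-gated MEP2-GFP cells per well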
Efflux pump inh: antifungal efflux pump inhibition, Nile Red retention. S. cerevisiae Candida pump triplex. AID 485275. inhibition, % at 10 µM. actives 0.44% (n = 330,000);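 active means plate passing quality check with inhibition over a set limit, or well fluorescence over plate mean plus 4 SD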;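 further: Nile Red retained in pooled yeast measured as flow cytometry median fluorescence; higher means more Nile Red kept so more efflux inhibition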
Numbers stand for hits; 0 = inactive; ? = inconclusive; [ ] = another dose, or the depositor's remark. Hits are enriched below; roughly 1.3% of the tested compounds scored in any of these assays.

SMILES	LAP4-GFP MLPCN	AGP1 TOR yeast	RPL19A TOR yeast	CIT2 TOR yeast	MEP2 TOR yeast	Efflux pump inh
O=C(NCCN1CCOCC1)c1cc(-c2ccc(F)cc2)nc2ccccc12	0	0	0	0	0	0
O=C(/C=C/c1ccccc1)Nc1ncn[nH]1	163	0	0	0	0	0
O=C1C(=O)c2ccc(-c3ccccc3)cc2-c2ccccc21	158.2	0	0	0	0	0
CCOC(=O)c1sc(-c2ccc(C(F)(F)F)cc2)nc1O	0	0	0	?	529[may fluoresce violet]	0
COC(=O)CSc1nn(-c2ccc(F)cc2)c(=S)s1	0	0	0	0	0	0
CC(=O)c1cn(-c2ccc([N+](=O)[O-])cc2)c(=O)n(C)c1=O	0	0	0	0	0	0
Cc1ccc(CNC(=O)c2cc3c(=O)n4ccccc4nc3n(CC3CCCO3)c2=N)cc1 (stereo not given)	0	0	0	?	221[may fluoresce violet]	0
C=CCN1C(=O)c2ccccc2NC1c1cc(Br)cs1 (stereo not given)	0	0	0	?	278.9[may fluoresce violet]	0
O=C(C1CCN(S(=O)(=O)c2ccc(Cl)c(C(F)(F)F)c2)CC1)N1CCC1	0	0	0	0	0	0
Cc1noc(NC(=O)c2ccc(Cl)cc2)c1Cl	0	?	41[may fluoresce violet]	?	0	0
CCC(C)(C)NC(=O)C1CCCN(S(=O)(=O)c2ccc3c(c2)CC(C)N3C(=O)C2CC2)C1 (stereo not given)	0	0	0	0	0	0
Cn1c(=O)c2c(ncn2CCOc2ccc(F)cc2)n(C)c1=O	0	?	40[may fluoresce violet]	?	?	0
O=C(CN1CCOCC1)Nc1ccc(Br)cc1	0	0	0	0	0	0
O=C(c1ccc(N2CCCC2)c([N+](=O)[O-])c1)N1CCN(CCO)CC1	0	?	48.2[may fluoresce violet]	?	189.4[may fluoresce violet]	0
Cc1ccc2cc(CCl)c(Cl)nc2c1	0	?	36[may fluoresce violet]	?	791[may fluoresce violet]	0
O=C(Cn1c(=O)n(-c2ccccc2)c(=O)c2sccc21)N1CCCC1	0	?	43[may fluoresce violet]	?	184[may fluoresce violet]	0
COc1ccc(-n2c(=O)c(CCC(=O)N3CCN(c4ccccc4O)CC3)nc3ccccc32)cc1	0	0	0	0	0	0
CC(C)(C)N(Cc1ccccc1)C(=O)COC(=O)CNS(=O)(=O)c1ccc2ccccc2c1	0	0	0	0	0	0
CSC1=NC(=O)/C(=C/c2ccc(SC)cc2)S1	175.6	0	0	0	0	0
C=CCNC(=O)/C(C#N)=C/c1c(C)nn(-c2ccccc2)c1Cl	0	0	0	0	0	0
O=C(COC(=O)c1ccco1)Nc1ccc2c(c1)OCO2	0	0	0	0	0	0
COc1cc(NC(=O)CSc2cc(C)c3cc(C)cc(C)c3n2)c(C(=O)O)cc1OC	0	0	0	0	0	0
Cc1ccc(NC(=O)COC(=O)c2ccc([N+](=O)[O-])s2)c(C)c1	0	0	0	0	0	0
O=C(Nc1ccc(F)cc1)c1cc2cc(Cl)ccc2[nH]1	0	0	0	0	190.3	0
CCc1ccc(NC(=O)C2CCCN2S(=O)(=O)c2ccc3c(c2)n(C)c(=O)c(=O)n3C)cc1 (stereo not given)	0	0	0	0	0	0
SMILES	LAP4-GFP MLPCN	AGP1 TOR yeast	RPL19A TOR yeast	CIT2 TOR yeast	MEP2 TOR yeast	Efflux pump inh
COc1ccc(Nc2cc(C(=O)NCCCN3CCN(C)CC3)c3ccccc3n2)cc1	0	0	47.4[may fluoresce violet]	?	244.1[may fluoresce violet]	0
COc1ccc(NC(=S)NCCN2CCOCC2)cc1	0	?	19[may fluoresce violet]	?	419[may fluoresce violet]	0
COC(=O)c1[nH]c2ccc(Br)cc2c1NC(=O)CN1CCN(C2CCCCC2)CC1	0	0	17.0[may fluoresce violet]	?	280.9[may fluoresce violet]	0
CCOc1cccc(C(=O)Nc2cccc(C(=O)NCC(C)C)c2)c1	0	0	0	0	0	0
COc1ccc(-c2cc(N3C(=O)Nc4ccccc4N3O)n[nH]2)cc1OC	0	0	0	0	0	0
COc1ccc(-c2cc(C(=O)O)c3ccccc3n2)c(OC)c1	0	0	0	0	0	0
O=C1NC2CCc3nc4ccccc4c(=O)n3C2=Nc2ccccc21 (stereo not given)	0	0	0	0	0	0
Cc1ccc(NC(=O)c2ccc(-n3cccn3)c([N+](=O)[O-])c2)cc1	0	0	0	0	0	0
